The record followed here is ChEMBL document CHEMBL1961873, “Compounds: GSK PKIS; Assays: Nanosyn kinase panel” (2012).

Structures are written as SMILES.

The target of assay [1] is Platelet-derived growth factor receptor beta (Homo sapiens) (UniProt P09619). To be noted: at 1 µM.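 Also: each value is a mean percent inhibition.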
Assay [2] concerns the target Tyrosine-protein kinase FRK (Homo sapiens) (UniProt P42685). Conditions: at 0.1 µM.
For assay [3] the target is unchanged. Conditions: at 1 µM.
The target in assay [4] is Protein-tyrosine kinase 2-beta (Homo sapiens) (UniProt Q14289). Conditions: at 0.1 µM.
Protein-tyrosine kinase 2-beta (Homo sapiens), sequence (Q14289 whole entry, looked up): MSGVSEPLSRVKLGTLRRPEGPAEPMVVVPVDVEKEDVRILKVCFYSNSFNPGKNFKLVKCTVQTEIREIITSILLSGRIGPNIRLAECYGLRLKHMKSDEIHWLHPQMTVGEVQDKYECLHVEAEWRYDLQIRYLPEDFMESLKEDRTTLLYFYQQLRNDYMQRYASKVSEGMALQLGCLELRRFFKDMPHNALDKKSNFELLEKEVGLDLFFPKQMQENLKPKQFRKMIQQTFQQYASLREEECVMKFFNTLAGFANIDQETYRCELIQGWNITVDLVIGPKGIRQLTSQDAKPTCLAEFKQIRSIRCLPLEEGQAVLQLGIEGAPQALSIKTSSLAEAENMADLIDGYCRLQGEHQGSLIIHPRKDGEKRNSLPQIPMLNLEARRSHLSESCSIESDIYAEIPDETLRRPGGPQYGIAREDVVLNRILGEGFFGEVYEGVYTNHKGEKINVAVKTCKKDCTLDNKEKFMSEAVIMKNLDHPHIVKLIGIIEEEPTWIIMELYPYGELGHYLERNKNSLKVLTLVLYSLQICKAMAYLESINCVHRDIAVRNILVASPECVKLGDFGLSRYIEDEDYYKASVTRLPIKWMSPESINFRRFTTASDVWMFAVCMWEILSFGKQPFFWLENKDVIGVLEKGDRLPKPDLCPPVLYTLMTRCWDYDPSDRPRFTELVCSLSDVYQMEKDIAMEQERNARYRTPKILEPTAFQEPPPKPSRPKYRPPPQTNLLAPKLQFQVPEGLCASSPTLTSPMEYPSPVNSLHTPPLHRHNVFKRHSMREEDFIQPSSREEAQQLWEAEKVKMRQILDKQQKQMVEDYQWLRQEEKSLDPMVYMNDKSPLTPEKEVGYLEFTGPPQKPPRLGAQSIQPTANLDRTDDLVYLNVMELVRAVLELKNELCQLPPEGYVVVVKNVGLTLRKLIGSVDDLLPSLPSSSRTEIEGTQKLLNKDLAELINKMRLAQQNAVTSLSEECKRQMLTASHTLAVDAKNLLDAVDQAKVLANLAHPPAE
For assay [5] the target is unchanged. Conditions: at 1 µM.
Assay [6] addresses Proto-oncogene tyrosine-protein kinase receptor Ret (Homo sapiens) (UniProt P07949). To be noted: at 0.1 µM.
Assay [7] has the same target. Conditions: at 1 µM.
Assay [8] deals with Proto-oncogene tyrosine-protein kinase receptor Ret (Homo sapiens), P07949 [V804L]. To be noted: at 0.1 µM.
Proto-oncogene tyrosine-protein kinase receptor Ret (Homo sapiens), P07949 [V804L], sequence (P07949 whole entry V804L): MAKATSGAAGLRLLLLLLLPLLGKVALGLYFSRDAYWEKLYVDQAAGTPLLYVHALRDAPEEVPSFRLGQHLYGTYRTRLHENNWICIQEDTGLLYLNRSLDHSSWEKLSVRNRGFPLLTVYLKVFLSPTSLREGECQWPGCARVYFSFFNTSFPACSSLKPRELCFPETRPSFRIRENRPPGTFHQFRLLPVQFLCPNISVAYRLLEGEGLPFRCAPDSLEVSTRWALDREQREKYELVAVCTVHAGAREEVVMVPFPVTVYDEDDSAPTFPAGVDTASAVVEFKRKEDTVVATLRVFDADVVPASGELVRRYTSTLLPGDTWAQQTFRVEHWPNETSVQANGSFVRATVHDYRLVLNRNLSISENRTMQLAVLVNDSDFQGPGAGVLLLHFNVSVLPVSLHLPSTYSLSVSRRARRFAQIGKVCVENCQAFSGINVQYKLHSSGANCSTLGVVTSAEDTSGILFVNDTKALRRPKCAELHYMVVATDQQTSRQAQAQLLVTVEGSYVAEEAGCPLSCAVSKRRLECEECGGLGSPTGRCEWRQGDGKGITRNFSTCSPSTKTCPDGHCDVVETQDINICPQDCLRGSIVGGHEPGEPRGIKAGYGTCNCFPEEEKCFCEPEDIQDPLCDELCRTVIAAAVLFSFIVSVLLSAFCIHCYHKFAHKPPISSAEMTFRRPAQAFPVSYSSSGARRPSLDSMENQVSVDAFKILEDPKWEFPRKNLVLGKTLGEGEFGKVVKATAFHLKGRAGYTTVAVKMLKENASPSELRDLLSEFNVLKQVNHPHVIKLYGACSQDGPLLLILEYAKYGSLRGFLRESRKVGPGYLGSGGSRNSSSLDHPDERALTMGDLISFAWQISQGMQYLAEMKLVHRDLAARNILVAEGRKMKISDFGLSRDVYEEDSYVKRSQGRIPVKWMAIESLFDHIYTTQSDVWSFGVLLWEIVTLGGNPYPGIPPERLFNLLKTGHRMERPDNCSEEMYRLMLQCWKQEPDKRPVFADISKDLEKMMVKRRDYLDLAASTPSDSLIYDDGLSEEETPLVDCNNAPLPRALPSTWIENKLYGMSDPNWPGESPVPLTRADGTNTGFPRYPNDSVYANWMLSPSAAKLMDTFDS
The test system is the same in assay [9]. Conditions: at 1 µM.
Assay [10] deals with Proto-oncogene tyrosine-protein kinase receptor Ret (Homo sapiens), P07949 [Y791F]. To be noted: at 0.1 µM.
Proto-oncogene tyrosine-protein kinase receptor Ret (Homo sapiens), P07949 [Y791F], sequence (P07949 whole entry Y791F): as the sequence (P07949 whole entry V804L) above, with Y791F, L804V counted along it

Tyrosine-protein kinase FRK (Homo sapiens), sequence (P42685 whole entry): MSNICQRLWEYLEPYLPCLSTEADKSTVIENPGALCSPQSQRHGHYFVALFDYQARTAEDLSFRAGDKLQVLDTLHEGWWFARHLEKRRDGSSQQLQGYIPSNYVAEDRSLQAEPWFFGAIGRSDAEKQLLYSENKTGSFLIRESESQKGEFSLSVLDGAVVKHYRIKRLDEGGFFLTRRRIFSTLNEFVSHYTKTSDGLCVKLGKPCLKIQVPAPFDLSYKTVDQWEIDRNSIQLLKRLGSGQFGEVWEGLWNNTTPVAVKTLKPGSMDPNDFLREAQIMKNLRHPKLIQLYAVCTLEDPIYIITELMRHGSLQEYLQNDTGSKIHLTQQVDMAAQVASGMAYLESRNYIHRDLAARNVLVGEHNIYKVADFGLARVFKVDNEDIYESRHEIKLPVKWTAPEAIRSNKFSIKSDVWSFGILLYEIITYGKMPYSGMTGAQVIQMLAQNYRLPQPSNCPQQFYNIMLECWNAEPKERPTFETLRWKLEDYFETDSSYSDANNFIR
Platelet-derived growth factor receptor beta (Homo sapiens), sequence (P09619 whole entry): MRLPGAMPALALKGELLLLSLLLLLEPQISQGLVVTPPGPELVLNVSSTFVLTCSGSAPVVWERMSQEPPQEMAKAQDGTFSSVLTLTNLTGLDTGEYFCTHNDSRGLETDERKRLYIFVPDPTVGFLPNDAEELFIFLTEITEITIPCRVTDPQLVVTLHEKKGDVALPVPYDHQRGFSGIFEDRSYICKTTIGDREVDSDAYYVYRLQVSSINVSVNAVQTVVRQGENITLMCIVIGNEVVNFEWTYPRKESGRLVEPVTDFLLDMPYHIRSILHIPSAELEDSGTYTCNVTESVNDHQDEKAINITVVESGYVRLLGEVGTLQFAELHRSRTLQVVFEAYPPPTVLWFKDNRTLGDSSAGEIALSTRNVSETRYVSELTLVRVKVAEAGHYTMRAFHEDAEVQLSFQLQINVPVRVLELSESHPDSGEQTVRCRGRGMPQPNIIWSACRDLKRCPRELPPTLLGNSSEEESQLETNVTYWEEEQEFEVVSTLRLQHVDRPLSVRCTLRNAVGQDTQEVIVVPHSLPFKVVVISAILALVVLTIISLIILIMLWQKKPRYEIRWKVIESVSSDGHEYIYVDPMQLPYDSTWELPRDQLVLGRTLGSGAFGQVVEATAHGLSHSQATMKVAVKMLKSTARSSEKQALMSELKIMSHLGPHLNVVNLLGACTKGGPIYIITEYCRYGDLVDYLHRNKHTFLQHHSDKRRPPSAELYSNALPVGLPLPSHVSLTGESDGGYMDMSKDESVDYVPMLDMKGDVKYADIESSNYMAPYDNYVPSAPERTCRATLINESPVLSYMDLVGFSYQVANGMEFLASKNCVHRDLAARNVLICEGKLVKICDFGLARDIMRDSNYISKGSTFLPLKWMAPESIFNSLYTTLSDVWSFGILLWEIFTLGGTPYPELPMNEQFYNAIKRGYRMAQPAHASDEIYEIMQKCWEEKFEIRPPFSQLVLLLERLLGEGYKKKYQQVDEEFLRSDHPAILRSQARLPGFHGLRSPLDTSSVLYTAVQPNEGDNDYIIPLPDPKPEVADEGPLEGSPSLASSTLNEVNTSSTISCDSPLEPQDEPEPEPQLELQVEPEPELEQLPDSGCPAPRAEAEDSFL
Proto-oncogene tyrosine-protein kinase receptor Ret (Homo sapiens), sequence (P07949 whole entry): as the sequence (P07949 whole entry V804L) above, with L804V counted along it

As to `O=C1NC(=O)C(c2cccc(Cl)c2)=C1Nc1ccc(O)c(Cl)c1`, the inhibition (commonly the change of the read-out against control, counted positive when it falls) in [1] is 11.5%; in [2], -0.47%; in assay [3], 1.74%; in [4], 1%; in assay [5] it was 9.11%; in [6], 3.31%. The inhibition in assay [7] is 7.66%; in [8], -0.49%; in assay [9] it was 0.64%; in assay [10] it was 2.27%.

As to `NS(=O)(=O)c1cccc(-c2ccc3c(NC(=O)C4CC4)n[nH]c3c2)c1`, the inhibition in assay [1] was 5.08%; in assay [2], 0.47%; in assay [3], 1.64%; in assay [4], -7.23%; in [5], 5.72%; in [6], 2.41%. For the same molecule, the inhibition in assay [7] is 1.62%; in assay [8], -0.14%; in assay [9] it was -1.66%; in assay [10], -2.8%.

For `Cc1cc(O)cc(C)c1/C=C/c1cncc(-c2nn[nH]n2)c1`, the inhibition came to 49.5% in assay [1]; 6.95% in assay [2]; 33.8% in [3]; 12.8% in [4]; 12.1% in assay [5]; 1.14% in assay [6]. Also, the inhibition in [7] came out at 9.47%; in [8] it was 8.88%; in [9], 9.42%; in assay [10] it was 3.32%.

As for `COc1cc2ncn(-c3cc(OCc4ccccc4Cl)c(C(N)=O)s3)c2cc1OC`, the inhibition in [1] was 86.5%; in [2], 2.63%; in assay [3], 2.45%; in [4] it was -1.12%; in [5], 6.28%; in assay [6], 17.7%. Further, the inhibition in assay [7] was 60.8%; in [8] it was 4.73%; in assay [9], 26.9%; in [10], 20.7%.

On to `COc1cc(C)c(NC(=O)CN(C)C)cc1Nc1nc(Nc2cccc(F)c2C(N)=O)c2cc[nH]c2n1`, for which the inhibition was 15% in [1]; 0.21% in [2]; 1% in assay [3]; 93.1% in assay [4]; 98% in assay [5]; 1.91% in assay [6]. In addition, the inhibition in [7] was 5.56%; in assay [8] it was 4.41%; in [9] it was 20.7%; in assay [10], 5.09%.

As for `COc1ccc(-c2coc3ncnc(N)c23)cc1`, the inhibition in [1] came out at 12.1%; in [2], 1.9%; in assay [3], 2.14%; in assay [6], 4.27%; in assay [7], 11.7%; in assay [8], 4.56%. Besides, the inhibition in assay [9] worked out at 5.32%; in assay [10], 10.4%.

On to `CC1=C(C(=O)Nc2ccc3[nH]ncc3c2)C(c2ccc(Cl)c(Cl)c2)CC(=O)N1` (stereo not drawn), for which the inhibition in assay [1] came to 6.02%; in [2] it was 1.03%; in assay [3], 7.47%; in assay [4], 6.27%; in assay [5], 8.74%; in assay [6] it was 5.65%. The inhibition in assay [7] turned out to be 22.8%; in assay [8], 3.81%; in assay [9], 16.5%; in [10], 8.05%.

Take `Cc1nnc(-c2ccc(C)c(-c3ccc(C(=O)Nc4cccc(C#N)c4)cc3)c2)o1`: the inhibition in [1] amounted to 10.9%; in assay [2], 2.05%; in assay [3], 2.02%; in assay [4], 4.97%; in assay [5], 6.48%; in assay [6], 7.9%. In addition, the inhibition in assay [7] was 12.9%; in assay [8] it was 4.42%; in assay [9], 8.03%; in [10], 4.58%.

Turning to `Cc1ccc(NC(=O)c2ccnc(N3CCCC3)c2)cc1-c1ccc(C(=O)NCC2CC2)cc1`, the inhibition in [1] was found to be 13.4%; in assay [2], 2.28%; in assay [3], 2.38%; in [4], 12.2%; in assay [5] it was 9.43%; in assay [6], 6.99%. Also, the inhibition worked out at 9.44% in assay [7], 8.29% in [8], 9.54% in assay [9] and 10.7% in [10].

Regarding `c1cnn2ncc(-c3ccnc(Nc4ccc5c(c4)OCCO5)n3)c2c1`, the inhibition in assay [1] was 67.3%; in assay [2], 1.69%; in assay [3], 3.19%; in assay [4] it was 32.6%; in assay [5], 84.6%; in assay [6], 5.62%. For the same molecule, the inhibition in [7] was determined as 21.9%; in assay [8], 5.79%; in [9] it was 22%; in [10], 4.73%.

As for `CS(=O)(=O)CCNCc1nc(-c2ccc3ncnc(Nc4ccc(F)c(Cl)c4)c3c2)cs1`, the inhibition is 9.07% in assay [1]; -0.58% in assay [2]; 2.43% in assay [3]; -0.72% in assay [4]; 1.64% in assay [5]; 4.76% in assay [6]. In addition, the inhibition turned out to be 13.1% in [7], 5.1% in assay [8], 11% in [9] and 7.75% in assay [10].

On to `COc1ccc(-c2ccncc2)cc1C(N)=O`, for which the inhibition in [1] is 11.4%; in assay [2], 4.92%; in assay [3], 5.68%; in assay [4] it was 5.98%; in assay [5], 11.3%; in assay [6], 3.52%. Also, the inhibition in assay [7] was 6.29%; in assay [8], 2.72%; in [9], 9.41%; in assay [10], 4.39%.

Consider `O=C1NC(=O)C(N2CCc3ccccc32)=C1c1ccc(Cl)cc1`, for which the inhibition is 8.69% in assay [1]; 2.55% in assay [2]; 3.4% in assay [3]; 8.33% in assay [4]; 7.03% in [5]; 2.35% in [6]. The inhibition in [7] came out at 10.1%; in assay [8] it was 7.17%; in assay [9] it was 9.11%; in assay [10], 11.4%.

`CS(=O)(=O)CCNCc1ccc(-c2ccc3ncnc(Nc4ccc(OCc5ccccc5)c(Cl)c4)c3c2)o1`: the inhibition was determined as 5.7% in [1]; 0.96% in assay [2]; 2.22% in assay [3]; 5.42% in assay [4]; 5.81% in assay [5]; 4.78% in [6]. Also, the inhibition in assay [7] stood at 9.58%; in assay [8], 9.04%; in assay [9], 12.4%; in assay [10] it was 10.2%.

`NC(=O)c1ccc(-c2nc(-c3ccccn3)c(-c3ccc4c(c3)OCO4)[nH]2)cc1`: the inhibition in assay [1] is 7.47%; in assay [2], 0.98%; in assay [3], -0.16%; in [4], 1.97%; in assay [5] it was 6.61%; in assay [6], 6.29%. The inhibition worked out at 8.97% in assay [7], 4.67% in [8], 5.88% in assay [9] and 6.95% in [10].

As for `Nc1ncnc2occ(-c3ccc(NC(=O)Nc4cccc(C(F)(F)F)c4)cc3)c12`, the inhibition in assay [1] was determined as 94.8%; in assay [2], 4.28%; in [3], 21.2%; in assay [4] it was 8.39%; in [5], 32.3%; in assay [6], 84.9%. For the same molecule, the inhibition in assay [7] amounted to 87.2%; in [8] it was 64.8%; in assay [9], 79.9%; in [10], 73.9%.

Consider `COc1cc2ncn(-c3cc(OCc4ccccc4C(F)(F)F)c(C(N)=O)s3)c2cc1OC`, for which the inhibition amounted to 83.5% in assay [1]; 3.08% in [2]; 3.46% in assay [3]; 2.32% in [4]; 19.4% in assay [5]; 14.5% in [6]. Besides, the inhibition in assay [7] came out at 41.6%; in assay [8] it was 10.4%; in [9] it was 34.3%; in [10], 17.9%.
